Whole data set: some 33,000 sequences, median “E-score (dimensionless, -0.5 to 0.5)” near -0.058, cut for the highest 2% near 0.35. What follows is part of a selection rich in the highest values, with near analogues and random picks from the rest.
System: MvaT
Experiment: PBM 8-mer E-score (mean of HK and ME arrays) (E-score (dimensionless, -0.5 to 0.5)); higher = stronger relative binding preference
Method in brief: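 Reported values are rank-based E-scores, taken as the mean of two universal arrays and parsed with a custom script. Each 8-mer score falls between -0.5 and 0.5. The arrays, ME and HK, were double-stranded 60-mers with a constant 25-mer primer region and a variable 35-mer region covering all 8-mers. They were probed, by an earlier protocol, with full-length P. aeruginosa MvaT carrying an N-terminal glutathione S-transferase fusion.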

Sequence | PBM 8-mer E-score
TCCGTCAA | -0.111
ATCGACAC | -0.0169
AAATATCG | 0.295
AGATCGAG | -0.129
GGATATAC | 0.208
ACTAGTTA | 0.345
GTCCAATA | 0.0714
ATGTTAAC | 0.363
ACTATACT | 0.228
ATCAATTA | 0.319
GTAATAAA | 0.333
AGTGTTTC | 0.161
TCGCCAAA | -0.0154
AGTTTAAT | 0.379
ATCCCTTC | -0.172
ATCTGGAC | -0.0431
CGCGCTTC | -0.107
CGTATTAC | 0.17
CCGTGCCC | -0.184
ACAATTAC | 0.319
TAATTGTA | 0.305
AGCGCCTA | -0.16
AGTATACA | 0.321
AGGTGCAT | -0.0802
GCATTTAA | 0.326

Sequence | PBM 8-mer E-score
ACTATTAG | 0.26
TAAGGGCA | 0.0358
AATTCTAC | 0.188
CATATTGA | 0.264
TAGTTAGA | 0.178
TACTATCA | 0.276
ACAAATAA | 0.38
GAATAACA | 0.2
CCTACTTA | 0.251
ACTAATAA | 0.399
CCAGATAA | 0.165
AGGACGGA | -0.0832
CAATATTA | 0.373
ATCCATGC | -0.188
TGCAAACA | 0.106
AAATTATG | 0.233
AAGTAATC | 0.186
CTATGTTA | 0.278
ACTGTAAA | 0.266
GAAAAATA | 0.317
CCACGCGC | -0.112
CCGATATA | 0.333
CACTTTCA | 0.136
ATATGTTA | 0.423
AACATAGT | 0.25

Sequence | PBM 8-mer E-score
AGATACGG | -0.112
ATAACAAT | 0.355
CCTACCAG | -0.279
AAATAGTC | 0.235
ATAATAAT | 0.463
AAATTAGA | 0.191
GTAATTCA | 0.191
AACTAGTG | 0.19
AGTAAATA | 0.361
AGCACAAA | 0.0677
AGATGAGA | 0.0308
GCATATGA | 0.176
GTATATAC | 0.41
CGTTGGCC | -0.25
AACATATA | 0.419
GAAGTTCA | 0.16
CGGTCCGA | -0.24
ATATATAG | 0.468
AATTCTGG | 0.076
CCTGCTCC | -0.302
CTTTATCA | 0.182
CAGGGTTC | -0.251
CGTCACCA | -0.18
GTATTACA | 0.224
ATAAATGA | 0.316

Sequence | PBM 8-mer E-score
AAAATATG | 0.251
CGGCACAC | -0.0132
GCAATTTA | 0.307
ATACAATA | 0.372
AGTTATGC | 0.246
AAATATCT | 0.277
AATAAGTC | 0.298
ACAATCAC | 0.00599
ACATATAA | 0.446
TGTTTTAA | 0.302
CACTATAG | 0.196
CGTTTAAA | 0.317
CAGCTTAG | -0.203
AATATAGT | 0.398
CGTTAGCA | -0.0988
GGGTCCAC | -0.22
AGCCGCAA | -0.0521
CACTACGA | -0.0417
ATTTCGTC | 0.0525
CTCAATTA | 0.234
AGATACCC | -0.0322
CGATAGCC | -0.14
AATATCAT | 0.294
AATTGTTA | 0.377
ATTTGTTC | 0.206

Sequence | PBM 8-mer E-score
AACATCCC | 2.53e-05
ACCAGACG | -0.141
ATAAATCG | 0.255
AAAAAAAA | 0.271
AATGTAAT | 0.365
CGTTATAC | 0.21
ATTATATA | 0.47
CGCTGGAA | -0.092
ATATATTC | 0.454
AACATGTC | -0.0784
GAATAAAC | 0.192
CCATATTA | 0.353
ATTAAAAG | 0.393
CATAAACA | 0.221
ATTTAAAT | 0.474
AAGCACAG | -0.107
CAATAAAG | 0.252
ATTAACAG | 0.334
CATTAAAC | 0.334
AATAAGTA | 0.387
GGTCGCGA | -0.238
GTATAAAC | 0.316
GTAAGTTA | 0.396
AGTCCACT | -0.0256
CCTCGAGC | -0.149

Sequence | PBM 8-mer E-score
AATATAAT | 0.449
CTCGCCTA | 0.0159
CTCCGGTA | -0.227
GTTAATTA | 0.415
ATTGGATG | 0.131
AGAAATAT | 0.356
GCTTATAC | 0.166
ATACTAAG | 0.272
AGTGCCGA | -0.0895
AAATATCC | 0.253
GGAATTAA | 0.347
AGTTTTAA | 0.259
GTATACAC | 0.209
CATATTAC | 0.294
AGATATTC | 0.209
AGTATATG | 0.351
TCAATTAA | 0.237
GCCTGTCC | -0.241
TAAAGTAA | 0.365
GTTAATGA | 0.264
CCTGGTAA | -0.0325
CTTCACTC | -0.239
AACTGTGG | -0.0417
AGTCCGTC | -0.103
AAATATTC | 0.363

Sequence | PBM 8-mer E-score
GCAAACAA | 0.0823
CGGTAAGC | -0.0976
CCGAGCGC | -0.231
GGATTTTA | 0.112
GATTTAGC | 0.024
GATTATGC | 0.148
ACATTGCC | 0.0616
GAAGTTTA | 0.304
AAGTCTCT | 0.0309
ATGGAGAC | -0.0433
AAATTAGT | 0.281
AAGTTAAG | 0.243
CAAACTTA | 0.272
AAAAATTG | 0.117
GCGATTCC | -0.0999
ATATAGAT | 0.35
CTACTAAG | -0.00927
ATTTTAAA | 0.383
CTGTTTAA | 0.302
GTGTTAAA | 0.177
AACAACTC | 0.185
AATAACAA | 0.38
GAATTAAC | 0.256
ACTTATGA | 0.248
AATTACAA | 0.367

Sequence | PBM 8-mer E-score
AAACCATA | 0.251
ATGTAAAT | 0.327
CCGGCTAC | -0.217
AAATTAAT | 0.426
GTTTCACA | -0.00657
CCTATTAG | 0.0715
CAACTCCA | -0.0538
AGTATGTG | 0.209
AAATTCCG | 0.108
TAAATATA | 0.442
GGATATAA | 0.307
CATTATAC | 0.295
ACTACTGG | 0.0326
AGTCTTAC | 0.0995
AATGGGGT | 0.0941
AAACTATC | 0.301
GATTTGTA | 0.205
ATATAAGA | 0.388
AAATAACC | 0.375
ACCTAACA | -0.00971
ATATATGG | 0.42
ACTTAAAA | 0.226
AATTTTAA | 0.321
AAAACATA | 0.354
AAGTTACG | 0.231

Sequence | PBM 8-mer E-score
CTTACTTC | 0.208
AGCCCTAT | -0.14
GCAAAATA | 0.198
ATAATAAC | 0.422
CATACGGC | -0.244
AGTGTGAA | 0.204
AAATAATG | 0.387
ATGCAGAA | 0.0633
AGCCTTCG | -0.32
ACGTGGCC | -0.18
ATGTATTG | 0.244
GGTTAATA | 0.276
ACGAGGCT | -0.135
AAATTACC | 0.212
CTGTATTA | 0.36
CTCGTCGC | -0.208
GCCTAATA | 0.133
CATTCCCC | -0.183
ATATTTGA | 0.363
ACTAACTA | 0.381
GACTATAA | 0.316
ACAATTTG | 0.187
ACTTAAGT | 0.314
AGGTCCTG | -0.144
TATTTTCA | 0.277

Sequence | PBM 8-mer E-score
AAATACAT | 0.33
AATCCACA | 0.139
AAGTGACT | 0.00519
ATTATTAA | 0.446
GGTTATAA | 0.344
CCTATACA | 0.116
AGAGGCGC | -0.328
ACCACATC | -0.0359
AGATATAA | 0.373
ATGTCAGC | -0.039
ATTAAGAA | 0.282
AAAAAAGG | 0.0491
CTGTATAA | 0.264
CACTTCGC | -0.174
CATAATTA | 0.421
GGGAACTA | -0.0248
CTATTGTA | 0.34
AGGGACCC | -0.282
GTTAAAAA | 0.239
AGGGCATG | -0.207
GGATTAAC | 0.111
AACTGGGG | -0.149
TAGTAACA | 0.274
ACTATAAT | 0.436
CCTTCAAA | -0.128

Sequence | PBM 8-mer E-score
AATATTCC | 0.375
AAGATCGC | -0.0523
CTATATCA | 0.16
ATGGCCAG | -0.256
AATTTGGC | 0.161
CAATATCA | 0.304
ATTATCTG | 0.355
CTTGGCCC | -0.249
AAACATAC | 0.284
AGTATTAG | 0.27
ACTTACAA | 0.307
ATGGGTAC | -0.0802
ATTTCTGC | 0.125
ATATGTAA | 0.309
CTATAGAG | -0.125
CTAGAGAG | -0.241
ACTAATAC | 0.247
GAATTACA | 0.175
CCTATTTC | 0.0116
TAAATCAA | 0.341
ATACACAA | 0.154
TTAAAAAA | 0.305
CGCCCAAC | -0.0513
AGACGAAC | -0.107
AACAACTA | 0.335

Sequence | PBM 8-mer E-score
ATTGAAAG | 0.195
AAACTTAC | 0.306
ACATAATA | 0.401
CAACCCGA | -0.0421
AATAATCA | 0.259
CTTCGTGC | -0.0984
CCTGGGCC | -0.238
GATATAGC | 0.127
CCCTTCAG | -0.27
CTAATAAA | 0.349
ACATATTA | 0.44
AAGTATAG | 0.167
ATGTCGAC | 0.0419
CAAAGATG | 0.0517
ACCTACGA | -0.0935
AAAGTAAC | 0.206
AAAACATT | 0.225
CTTATAAG | 0.394
CCAATGAA | -0.1
AGCGCGCG | -0.184
AAAACGAC | 0.0691
ATAAAGAT | 0.333
CCTGCTCG | -0.298
ATTTAACA | 0.376
AGTAATAC | 0.297

Sequence | PBM 8-mer E-score
GACCATAA | -0.0261
AAATACTT | 0.246
TCACGCAA | -0.124
ACGTTAAA | 0.256
ACAAATAC | 0.247
AATTATTG | 0.351
ATGTCCTG | -0.157
GTTTTCAA | 0.148
ATTGAAAT | 0.27
TGATATAA | 0.353
AATAACCG | 0.367
TACGTGCA | 0.0131
GACAAATC | -0.0221
GTAAATGA | 0.222
TGATAACA | 0.16
TTCCAGAA | 0.055
AAATTTAC | 0.11
ATGATATA | 0.262
GAGTACAC | -0.00583
GATATTGA | 0.228
AAAAAGTA | 0.154
CTTTGACC | -0.131
AATATAGA | 0.365
ATAACATG | 0.235
AATTGCTG | 0.0923

Sequence | PBM 8-mer E-score
ATTTATAG | 0.342
AAGTTGTC | 0.168
GATTTGAA | 0.2
TAATTAGA | 0.353
GCACTTCA | -0.102
GCTAATTA | 0.352
AAGAAATT | 0.26
GTACCTTA | 0.119
ATGTGTTA | 0.258
AATACTAT | 0.297
ACTAATTG | 0.308
CAGGCAGG | -0.314
CGTTCCAA | 0.0493
CGTGTCCA | -0.105
ATATACTA | 0.422
CAAATATG | 0.264
CATATCAC | 0.15
AATATGAT | 0.345
TCATCGAA | -0.15

— the supplement of paper PMC4466236
